Records with an inconclusive call do not appear. Active and inactive are the calls of the source. Unless noted, calls come from the whole dose curve; as a rule, active = well fitted curve in the direction sought with a large enough effect in the repeat runs; inconclusive = weak or mixed curves; inactive = no such curve, though single readings can be large; an effect the other way counts as inactive or inconclusive.

Test [1] concerns the target Aryl hydrocarbon receptor (Homo sapiens) (UniProt P35869). As to the kind of experiment: qHTS assay to identify small molecule that activate the aryl hydrocarbon receptor (AhR) signaling pathway (AID 743085).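 For activation: HG2L7.5c1 human HepG2 liver cells with stably integrated DRE-driven firefly reporter; series mostly up to about 70 µM.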 Note: nearly all actives have a fitted effect of over 15% in size. Note: potency is the fitted concentration of half-maximal effect. The gist of the method: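 Luminescence read-out: ONE-Glo reagent, 30 min at room temperature, in HG2L7.5c1 HepG2 reporter cells treated 24 h at 37C. Viability was measured beforehand by CellTiter-Fluor fluorescence after 30 min at 37C.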

The target of test [2] is Peroxisome proliferator-activated receptor gamma (Homo sapiens) (UniProt P37231). The test can be described thus: qHTS assay to identify small molecule agonists of the peroxisome proliferator-activated receptor gamma (PPARg) signaling pathway (AID 743094; active = well fitted activation curve with a large enough effect in the signal ratio in the repeat runs, not every such curve was filed as active; the % refers to the signal ratio). The procedure, abridged: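 Agonist activity was taken from a beta-lactamase reporter (FRET substrate, 1 h at room temperature) in HEK293H cells carrying a PPARg UAS-bla construct. Compounds in DMSO were incubated 17 h at 37C after a 5 h cell pre-incubation.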
Peroxisome proliferator-activated receptor gamma (Homo sapiens), sequence (P37231 whole entry, looked up): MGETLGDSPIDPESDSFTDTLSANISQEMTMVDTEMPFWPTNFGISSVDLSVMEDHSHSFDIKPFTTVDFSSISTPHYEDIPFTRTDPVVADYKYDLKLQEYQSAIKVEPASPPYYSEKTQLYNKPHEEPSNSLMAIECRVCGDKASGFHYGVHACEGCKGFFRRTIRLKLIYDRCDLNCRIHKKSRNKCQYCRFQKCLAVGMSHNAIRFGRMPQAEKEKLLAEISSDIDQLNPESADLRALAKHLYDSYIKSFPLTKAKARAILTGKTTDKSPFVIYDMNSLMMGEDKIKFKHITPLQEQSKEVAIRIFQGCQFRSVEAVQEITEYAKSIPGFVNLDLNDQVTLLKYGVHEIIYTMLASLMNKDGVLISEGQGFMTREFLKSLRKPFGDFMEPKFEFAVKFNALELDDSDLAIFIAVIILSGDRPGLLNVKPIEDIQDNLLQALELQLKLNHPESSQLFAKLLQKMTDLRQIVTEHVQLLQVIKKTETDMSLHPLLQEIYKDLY

Test [3] can be described thus: qHTS assay to identify small molecule antagonists of the peroxisome proliferator-activated receptor gamma (PPARg) signaling pathway - cell viability counter screen (AID 743194). Note: nearly all actives have a fitted effect of over 55% in size. The gist of the method:
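PPARg-UAS-bla HEK293H cells were plated, rested 5 h at 37 C, then treated with compounds plus rosiglitazone (50 nM final) for 17 h at 37 C; viability was then read by CellTiter-Glo luminescence after 30 min at room temperature.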

Test [4] in a line: qHTS assay for small molecule agonists of the antioxidant response element (ARE) signaling pathway - cell viability counter screen (AID 743203; calls by dose curve; note: nearly all actives have a fitted effect of over 55% in size; note: potency is the fitted concentration of half-maximal effect). The procedure, abridged:
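Viability counter screen: CellTiter-Glo luminescence, read after 30 min at room temperature, in ARE-bla HepG2 wells. Compound exposure lasted 16 h at 37C/5% CO2, following a 5 h pre-incubation of the cells after plating.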

Test [5] in a line: qHTS assay for small molecule activators of the heat shock response signaling pathway - cell viability counter screen (AID 743209). Note: nearly all actives have a fitted effect of over 50% in size. The gist of the method: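 Cytotoxicity counter screen run in the same wells as the heat-shock bla reporter assay: HeLa HSE-bla cells, 5 h compound exposure at 37 C, viability read by CellTiter-Glo luminescence.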
Test [6] can be described thus: qHTS assay for small molecule activators of the heat shock response signaling pathway (AID 743210; active = well fitted activation curve with a large enough effect in the signal ratio in the repeat runs, with a control signal flat, not every such curve was filed as active; the % refers to the signal ratio;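 note: HeLa cells with beta-lactamase reporter driven by heat shock elements; series mostly up to about 63 µM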). The gist of the method:
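Activation of heat shock element-controlled beta-lactamase expression is measured in HeLa cells by LiveBLAzer FRET fluorescence, with compound exposure lasting 5 h at 37 C and substrate loading 2.5 h at room temperature.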

The nature of test [7]: qHTS assay to identify small molecule agonists of the peroxisome proliferator-activated receptor delta (PPARd) signaling pathway - cell viability counter screen (AID 743211). Note: nearly all actives have a fitted effect of over 55% in size. Note: potency is the fitted concentration of half-maximal effect. The gist of the method: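 Read-out: CellTiter-Glo luminescence, 30 min RT, measured in the same wells as the beta-lactamase reporter. Cells: GeneBLAzer PPAR delta UAS-bla HEK293H, 3000 cells/well, compound exposure 17 h at 37C.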

Test [8] in a line: qHTS assay to identify small molecule that activate the aryl hydrocarbon receptor (AhR) signaling pathway - cell viability counter screen (AID 743086). Note: nearly all actives have a fitted effect of over 45% in size. Note: potency is the fitted concentration of half-maximal effect. The procedure, abridged:
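HepG2-AhR-luc (HG2L7.5c1) cells, 4000/well, were preincubated 5 h at 37C, exposed to compound in qHTS format for 24 hr at 37C, then given CellTiter-Fluor for 30 min; viability was read as fluorescence in the reporter wells.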

Test [9] has as its target Peroxisome proliferator-activated receptor gamma (Homo sapiens) (UniProt P37231). The test can be described thus: qHTS assay to identify small molecule antagonists of the peroxisome proliferator-activated receptor gamma (PPARg) signaling pathway (AID 743191; calls by dose curve; note: nearly all actives have a fitted effect of over 30% in size; note: potency is the fitted concentration of half-maximal effect). The procedure, abridged: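 GeneBLAzer PPARg UAS-bla HEK293H cells carrying a UAS-driven beta-lactamase reporter were plated at 3000 cells/well, preincubated 5 h at 37C, then given compound for 17 h at 37C; LiveBLAzer B/G FRET substrate was read after 1 h at room temperature.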

A short description of test [10]: qHTS assay for small molecule agonists of the antioxidant response element (ARE) signaling pathway (AID 743202; active = well fitted activation curve with a large enough effect in the signal ratio in the repeat runs, not every such curve was filed as active; the % refers to the signal ratio; note: potency is the fitted concentration of half-maximal effect). The gist of the method:
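Steps: seed ARE-bla HepG2 cells (2,000/well); incubate 5 h at 37 C; add compounds by pin tool; incubate 16 h at 37 C; add FRET substrate; read fluorescence after 2 h at RT.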

Aryl hydrocarbon receptor (Homo sapiens), sequence (P35869 whole entry, looked up): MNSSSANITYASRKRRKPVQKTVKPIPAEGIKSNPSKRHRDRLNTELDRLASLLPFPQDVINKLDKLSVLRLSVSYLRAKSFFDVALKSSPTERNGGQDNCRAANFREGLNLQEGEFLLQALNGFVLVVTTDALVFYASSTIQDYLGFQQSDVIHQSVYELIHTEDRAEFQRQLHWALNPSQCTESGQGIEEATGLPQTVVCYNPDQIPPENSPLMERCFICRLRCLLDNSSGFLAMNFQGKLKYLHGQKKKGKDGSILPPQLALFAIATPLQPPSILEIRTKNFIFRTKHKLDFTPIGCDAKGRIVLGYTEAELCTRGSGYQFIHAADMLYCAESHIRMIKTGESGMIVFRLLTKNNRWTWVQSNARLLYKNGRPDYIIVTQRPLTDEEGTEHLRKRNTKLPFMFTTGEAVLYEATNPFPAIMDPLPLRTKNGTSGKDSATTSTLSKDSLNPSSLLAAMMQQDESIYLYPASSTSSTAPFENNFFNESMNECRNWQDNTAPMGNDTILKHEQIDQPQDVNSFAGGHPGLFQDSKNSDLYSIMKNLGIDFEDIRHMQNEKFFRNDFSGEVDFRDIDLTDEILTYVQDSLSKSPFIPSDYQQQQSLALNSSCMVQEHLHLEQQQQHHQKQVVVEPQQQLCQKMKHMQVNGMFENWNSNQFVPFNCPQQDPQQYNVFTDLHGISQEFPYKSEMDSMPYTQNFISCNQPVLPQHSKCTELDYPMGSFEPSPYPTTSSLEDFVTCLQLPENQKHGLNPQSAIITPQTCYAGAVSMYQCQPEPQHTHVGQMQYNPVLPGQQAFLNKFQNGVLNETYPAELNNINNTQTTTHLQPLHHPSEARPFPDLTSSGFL

As for `CCC(Cc1ccccc1)(C(=O)c1ccc(N2CCOCC2)cc1)N(C)C` (stereo not given), the Potency result in [1], in test [2], in test [3], in [4], in [5] and in [6] was “inactive” each time. In [7], the Potency entry was “inactive”.

On to `Cc1cc(S(=O)(=O)O)ccc1N=Nc1c(O)ccc2ccccc12`, for which, in test [8], the Potency was 24.3 µM (active). The Potency result in test [2], in test [9], in test [3], in test [10], in test [4] and in test [5] was “inactive” in each case. The Potency entry in [6] and in [7] was “inactive” each time.

Turning to `CN1CCN(CCCN2c3ccccc3Sc3ccc(S(=O)(=O)N(C)C)cc32)CC1`, the Potency result in test [1], in test [8] and in test [6] was “inactive” each time. Moreover, in [4], the Potency was 26.6 µM (active).

Consider `CCc1c2c(nc3ccc(OC(=O)N4CCC(N5CCCCC5)CC4)cc13)-c1cc3c(c(=O)n1C2)COC(=O)[C@]3(O)CC`, for which the Potency result in test [1], in [8], in [3], in [4], in [5] and in [6] was “inactive” in each case. In test [7], the Potency result is “inactive”.

Regarding `CC[C@H](NC(=O)c1cc(F)ccc1NS(=O)(=O)c1cccc2cccnc12)c1ccccc1`, the Potency result in [1], in test [8], in [3], in test [4], in test [5] and in test [6] was “inactive” in each case. Further, the Potency entry in test [7] was “inactive”.

Take `O=C(N[C@@H](c1ccccc1)[C@@H]1CCCCN1)c1cccc(C(F)(F)F)c1Cl`: the Potency result in test [1], in [5] and in [6] was “inactive” each time. The results for the Potency in [8], in [4] and in [7] were 24.3 µM (active), 21.7 µM (active) and 27.5 µM (active), respectively.

As to `COCCOC(=O)C1=C(C)NC(C)=C(C(=O)OC/C=C/c2ccccc2)C1c1cccc([N+](=O)[O-])c1` (stereo not given), the Potency in [1] is 0.944 µM (active); in test [9], 18.8 µM (active). Further, the Potency entry in [3], in [5] and in test [6] was “inactive” throughout.

Turning to `O=c1[nH]c2ccc(S(=O)CCN3CCC(Cc4ccc(F)cc4)CC3)cc2o1` (stereo not given), the Potency result in test [1], in test [8], in test [3], in test [4], in [5] and in [6] was “inactive” throughout. Further, the Potency result in test [7] was “inactive”.

Consider `CC1(C)C(=O)N(Br)C(=O)N1Cl`, for which the Potency result in test [1], in [9], in [3], in test [4], in test [5] and in test [6] was “inactive” in each case. In test [7], the Potency result was “inactive”.

Regarding `CCC(=O)OC/C=C/c1ccccc1`, the Potency result in test [8], in test [2], in test [9], in test [3], in test [4] and in test [5] was “inactive” throughout. Further, the Potency result in test [6] and in test [7] was “inactive” throughout.

In the case of `Oc1ccc(Nc2ccccc2)cc1`, the Potency entry in test [1], in test [8], in test [4], in [5], in test [6] and in [7] was “inactive” in each case. Further, the Potency in test [10] was 27.3 µM (active).

On to `CNCCCC1c2ccccc2C=Cc2ccccc21`, for which the Potency entry in [1], in test [8], in test [3], in [4], in [5] and in [6] was “inactive” each time.

On to `Fc1c(F)c(F)c(Br)c(F)c1F`, for which the Potency entry in [8], in test [2], in test [9], in [3], in test [4] and in test [5] was “inactive” throughout. In test [6], the Potency result is “inactive”.

As for `NC(=O)N(O)[C@@H]1COc2cc(OCc3ccccc3)ccc21`, the Potency entry in test [1], in test [2], in [9], in test [3], in test [10] and in test [4] was “inactive” each time. Moreover, the Potency result in test [5], in [6] and in [7] was “inactive” each time.

In the case of `C[N+]1(C)CCC(=C(c2ccccc2)c2ccccc2)CC1`, the Potency result in test [1], in test [8], in test [3], in [4], in test [5] and in test [7] was “inactive” throughout.

Turning to `O=C(CCCN1CCN(c2ccc(F)cc2)CC1)NC1c2ccccc2CSc2ccccc21` (stereo not given), the Potency entry in [1], in test [5] and in [6] was “inactive” each time. Also, the Potency in test [7] is 9.44 µM (active).

As for `NC(=O)N(O)[C@@H]1C=C[C@H](Oc2cccc(Oc3ccc(F)cc3)c2)C1`, the Potency result in [1], in test [2], in test [3], in test [4], in test [5] and in [6] was “inactive” each time. Moreover, the Potency entry in [7] was “inactive”. In addition, the Potency in [10] is 17.2 µM (active).

For the molecule `CCCOc1ccc(S(=O)(=O)N2CCN(CC)CC2)cc1-c1nc2c(CC)n(Cc3ccccn3)nc2c(=O)[nH]1`, the Potency entry in test [1], in test [3], in test [4], in [5], in [6] and in test [7] was “inactive” in each case.

As to `CCOc1cc(N)c(Cl)cc1C(=O)NCC1CN(Cc2ccc(F)cc2)CCO1` (stereo not given), the Potency in [1] is 0.266 µM (active). In addition, the Potency entry in test [8], in [3], in test [4] and in [6] was “inactive” throughout.

These data come from PubChem BioAssay (Tox21).
